Measurements taken from the supplement of paper PMC6411743.
± gives the standard deviation of the averaged measurements. About 6,200 targets were measured; listed, in parts, are those with the largest changes and a random draw of the rest.

Compound: Nc1ncnc2c1ncn2[C@@H]1O[C@H](COP(=O)(O)OP(=O)(O)NP(=O)(O)O)[C@@H](O)[C@H]1O [adenylyl imidodiphosphate]
Assay: NP40-soluble protein abundance relative to vehicle (solubility fold change) (ratio); higher = more soluble protein in presence of AMP-PNP
Summary of the method: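 In three independent experiments, Jurkat crude lysate made by Dounce homogenisation was treated for 10 min at room temperature and then 3 min at 37 °C with eight concentrations ranging from 0.1 to 10 mM. It was then solubilised with 0.8% NP40 plus benzonase for 60 min at 4 °C and ultracentrifuged. The supernatant was TMT-labelled for LC-MS/MS, and each value is the fold change against the detergent-processed vehicle for the same replicate, using vsn-normalised intensities.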

Chain of UniProt Q9UM21 (Q9UM21 whole entry): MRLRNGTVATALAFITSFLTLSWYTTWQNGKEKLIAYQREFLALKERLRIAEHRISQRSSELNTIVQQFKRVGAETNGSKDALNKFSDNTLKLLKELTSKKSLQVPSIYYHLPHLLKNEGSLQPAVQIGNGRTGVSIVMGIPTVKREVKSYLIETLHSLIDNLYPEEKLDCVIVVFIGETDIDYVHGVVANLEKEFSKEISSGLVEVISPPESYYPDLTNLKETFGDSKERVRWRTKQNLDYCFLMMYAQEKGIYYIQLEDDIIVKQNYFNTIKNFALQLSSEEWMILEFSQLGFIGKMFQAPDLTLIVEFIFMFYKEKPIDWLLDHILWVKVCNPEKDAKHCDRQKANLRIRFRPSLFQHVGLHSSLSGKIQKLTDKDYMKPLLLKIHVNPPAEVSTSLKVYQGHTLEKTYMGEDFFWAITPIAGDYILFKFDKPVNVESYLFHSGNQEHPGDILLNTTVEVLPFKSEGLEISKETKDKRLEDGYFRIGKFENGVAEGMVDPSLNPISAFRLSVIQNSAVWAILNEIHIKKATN
Chain of UniProt Q9UPT9 (Q9UPT9 whole entry): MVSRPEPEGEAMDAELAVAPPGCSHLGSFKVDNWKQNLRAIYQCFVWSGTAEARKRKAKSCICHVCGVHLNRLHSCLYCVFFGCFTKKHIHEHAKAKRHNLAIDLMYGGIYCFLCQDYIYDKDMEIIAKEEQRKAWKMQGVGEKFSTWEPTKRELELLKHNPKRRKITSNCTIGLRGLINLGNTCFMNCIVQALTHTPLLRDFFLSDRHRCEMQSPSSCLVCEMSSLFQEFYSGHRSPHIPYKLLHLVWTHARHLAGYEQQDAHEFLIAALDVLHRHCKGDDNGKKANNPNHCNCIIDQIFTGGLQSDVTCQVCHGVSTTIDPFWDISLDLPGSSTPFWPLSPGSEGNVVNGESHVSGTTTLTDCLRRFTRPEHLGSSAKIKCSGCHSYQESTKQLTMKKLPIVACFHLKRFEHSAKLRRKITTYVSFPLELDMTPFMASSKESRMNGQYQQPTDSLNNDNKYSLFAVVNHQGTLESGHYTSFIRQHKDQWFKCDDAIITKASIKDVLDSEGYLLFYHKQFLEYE
Chain of UniProt Q96NT0 (Q96NT0 whole entry): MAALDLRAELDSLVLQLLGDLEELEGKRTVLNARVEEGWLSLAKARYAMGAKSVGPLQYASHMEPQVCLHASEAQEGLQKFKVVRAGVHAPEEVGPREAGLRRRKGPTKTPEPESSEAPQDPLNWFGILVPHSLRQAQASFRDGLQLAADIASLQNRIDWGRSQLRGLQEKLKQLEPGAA
Chain of UniProt Q96DA2 (Q96DA2 whole entry): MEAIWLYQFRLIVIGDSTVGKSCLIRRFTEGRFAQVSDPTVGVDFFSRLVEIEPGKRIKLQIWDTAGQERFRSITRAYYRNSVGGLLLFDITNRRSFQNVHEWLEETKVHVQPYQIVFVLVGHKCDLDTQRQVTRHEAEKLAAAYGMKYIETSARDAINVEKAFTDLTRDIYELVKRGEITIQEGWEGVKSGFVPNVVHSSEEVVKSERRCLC
Chain of UniProt Q9HC36 (Q9HC36 whole entry): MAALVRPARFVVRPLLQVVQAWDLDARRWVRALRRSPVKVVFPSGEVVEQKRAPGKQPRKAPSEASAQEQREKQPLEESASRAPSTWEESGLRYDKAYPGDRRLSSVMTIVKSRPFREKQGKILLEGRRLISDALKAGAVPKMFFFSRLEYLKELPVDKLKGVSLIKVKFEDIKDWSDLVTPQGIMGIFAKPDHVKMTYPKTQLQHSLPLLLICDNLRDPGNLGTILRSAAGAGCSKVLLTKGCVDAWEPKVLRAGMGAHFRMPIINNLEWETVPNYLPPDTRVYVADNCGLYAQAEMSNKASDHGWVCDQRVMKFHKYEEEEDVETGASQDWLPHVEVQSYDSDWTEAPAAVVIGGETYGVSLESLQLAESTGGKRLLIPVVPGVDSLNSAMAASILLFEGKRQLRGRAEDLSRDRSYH
Chain of UniProt Q9BSL1 (Q9BSL1 whole entry): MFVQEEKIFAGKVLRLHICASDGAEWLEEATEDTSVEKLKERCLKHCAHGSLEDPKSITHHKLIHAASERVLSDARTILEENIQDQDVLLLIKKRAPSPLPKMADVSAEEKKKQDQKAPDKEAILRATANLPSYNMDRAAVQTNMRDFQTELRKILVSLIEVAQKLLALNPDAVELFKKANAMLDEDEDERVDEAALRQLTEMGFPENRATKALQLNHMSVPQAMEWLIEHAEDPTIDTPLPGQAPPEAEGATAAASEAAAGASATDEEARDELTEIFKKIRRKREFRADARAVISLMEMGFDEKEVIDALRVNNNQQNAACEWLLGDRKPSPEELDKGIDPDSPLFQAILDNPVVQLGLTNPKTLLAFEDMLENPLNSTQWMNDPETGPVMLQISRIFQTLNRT
Chain of UniProt Q9NQC3 (Q9NQC3 whole entry): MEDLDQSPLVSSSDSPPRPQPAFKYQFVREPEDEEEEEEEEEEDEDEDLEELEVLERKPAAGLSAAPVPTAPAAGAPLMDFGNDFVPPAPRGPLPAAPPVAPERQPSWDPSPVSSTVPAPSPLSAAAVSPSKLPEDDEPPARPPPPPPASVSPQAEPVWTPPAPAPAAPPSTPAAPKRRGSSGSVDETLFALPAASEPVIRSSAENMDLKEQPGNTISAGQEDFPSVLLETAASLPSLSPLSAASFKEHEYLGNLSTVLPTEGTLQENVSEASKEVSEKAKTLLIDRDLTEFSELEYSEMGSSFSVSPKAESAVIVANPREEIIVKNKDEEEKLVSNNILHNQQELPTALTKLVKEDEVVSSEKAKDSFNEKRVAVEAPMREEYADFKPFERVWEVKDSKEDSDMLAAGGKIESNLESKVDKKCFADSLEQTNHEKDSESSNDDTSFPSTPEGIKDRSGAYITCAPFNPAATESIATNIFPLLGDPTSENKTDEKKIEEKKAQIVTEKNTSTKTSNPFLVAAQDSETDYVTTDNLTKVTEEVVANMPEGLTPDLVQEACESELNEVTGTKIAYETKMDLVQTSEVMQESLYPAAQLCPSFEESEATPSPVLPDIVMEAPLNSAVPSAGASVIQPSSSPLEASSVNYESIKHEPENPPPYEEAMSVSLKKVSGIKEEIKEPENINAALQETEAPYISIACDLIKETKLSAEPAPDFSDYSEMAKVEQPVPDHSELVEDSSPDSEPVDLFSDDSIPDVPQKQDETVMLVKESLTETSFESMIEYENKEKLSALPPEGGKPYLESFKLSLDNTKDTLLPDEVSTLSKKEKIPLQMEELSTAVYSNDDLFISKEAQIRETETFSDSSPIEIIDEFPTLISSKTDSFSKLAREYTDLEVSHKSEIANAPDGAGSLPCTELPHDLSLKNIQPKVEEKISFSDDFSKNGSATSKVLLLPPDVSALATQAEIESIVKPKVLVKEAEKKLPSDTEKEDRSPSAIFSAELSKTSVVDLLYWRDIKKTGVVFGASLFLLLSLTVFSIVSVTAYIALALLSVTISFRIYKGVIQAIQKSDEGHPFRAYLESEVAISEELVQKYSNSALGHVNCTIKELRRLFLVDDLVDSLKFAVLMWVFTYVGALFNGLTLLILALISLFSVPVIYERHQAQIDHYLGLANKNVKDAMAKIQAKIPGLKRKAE
Chain of UniProt Q9NXR1 (Q9NXR1 whole entry, one chain of several): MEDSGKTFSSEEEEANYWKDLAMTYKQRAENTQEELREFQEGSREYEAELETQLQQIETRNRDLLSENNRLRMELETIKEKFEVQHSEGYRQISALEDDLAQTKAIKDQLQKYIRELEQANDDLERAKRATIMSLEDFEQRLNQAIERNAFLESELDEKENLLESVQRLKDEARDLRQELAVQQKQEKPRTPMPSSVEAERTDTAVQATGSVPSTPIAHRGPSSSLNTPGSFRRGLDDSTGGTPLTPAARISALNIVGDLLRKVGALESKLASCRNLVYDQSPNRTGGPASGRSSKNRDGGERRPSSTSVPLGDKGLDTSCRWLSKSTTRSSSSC
Chain of UniProt Q9H773 (Q9H773 whole entry, one chain of several): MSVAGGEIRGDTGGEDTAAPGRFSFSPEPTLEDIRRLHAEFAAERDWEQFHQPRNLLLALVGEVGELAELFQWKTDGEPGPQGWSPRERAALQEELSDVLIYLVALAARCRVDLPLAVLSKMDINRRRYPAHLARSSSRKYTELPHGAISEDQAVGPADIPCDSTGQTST
Chain of UniProt Q9NRB3 (Q9NRB3 whole entry): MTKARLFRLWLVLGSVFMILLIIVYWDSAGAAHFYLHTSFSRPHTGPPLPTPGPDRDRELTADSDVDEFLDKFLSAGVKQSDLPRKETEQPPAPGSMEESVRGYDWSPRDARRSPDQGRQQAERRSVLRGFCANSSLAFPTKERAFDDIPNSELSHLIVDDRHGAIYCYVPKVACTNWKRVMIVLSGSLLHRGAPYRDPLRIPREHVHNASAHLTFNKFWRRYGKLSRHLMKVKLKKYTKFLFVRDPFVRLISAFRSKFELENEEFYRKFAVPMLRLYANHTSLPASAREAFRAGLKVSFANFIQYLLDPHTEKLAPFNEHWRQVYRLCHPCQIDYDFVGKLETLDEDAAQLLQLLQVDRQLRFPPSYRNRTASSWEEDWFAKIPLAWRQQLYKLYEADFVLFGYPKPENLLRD
Chain of UniProt Q9BPW8 (Q9BPW8 whole entry): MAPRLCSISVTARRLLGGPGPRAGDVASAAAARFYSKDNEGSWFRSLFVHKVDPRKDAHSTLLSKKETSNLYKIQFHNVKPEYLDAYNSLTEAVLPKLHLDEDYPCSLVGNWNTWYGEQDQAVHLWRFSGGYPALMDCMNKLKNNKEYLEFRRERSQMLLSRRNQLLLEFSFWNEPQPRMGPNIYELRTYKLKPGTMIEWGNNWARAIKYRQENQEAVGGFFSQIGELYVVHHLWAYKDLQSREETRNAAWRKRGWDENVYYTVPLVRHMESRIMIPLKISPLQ
Chain of UniProt Q9UK76 (Q9UK76 whole entry): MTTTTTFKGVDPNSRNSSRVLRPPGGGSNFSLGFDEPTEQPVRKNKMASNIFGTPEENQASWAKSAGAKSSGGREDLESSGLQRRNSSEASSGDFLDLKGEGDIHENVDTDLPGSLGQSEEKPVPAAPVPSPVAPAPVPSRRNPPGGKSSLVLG

Target	NP40-soluble protein abundance (concentration: 1mM)	NP40-soluble protein abundance (concentration: 2mM)	NP40-soluble protein abundance (concentration: 4mM)	NP40-soluble protein abundance (concentration: 6mM)	NP40-soluble protein abundance (concentration: 8mM)	NP40-soluble protein abundance (concentration: 10mM)
UBAC1 (UniProt Q9BSL1)	0.965 ± 0.0098	1.01 ± 0.011	0.998 ± 0.028	0.955 ± 0.015	0.932 ± 0.036	0.933 ± 0.034
UniProt Q9HC36	1.05 ± 0.047	1.1 ± 0.088	1.23 ± 0.12	1.37 ± 0.18	1.51 ± 0.22	1.6 ± 0.28
UniProt Q9NVI7-2	1.08 ± 0.075	1.05 ± 0.073	1.14 ± 0.18	1.29 ± 0.18	1.38 ± 0.24	1.44 ± 0.32
UniProt Q9UK76	1.08 ± 0.088	1.1 ± 0.08	1.03 ± 0.067	0.982 ± 0.092	0.893 ± 0.037	0.973 ± 0.1
UniProt Q9Y462|Q9Y462-3	1 ± 0.032	1.02 ± 0.037	1.012 ± 0.0034	1.01 ± 0.036	1.024 ± 0.0028	1.02 ± 0.013
UniProt Q9Y5B6|Q9Y5B6-2	1.03 ± 0.048	1.05 ± 0.017	1.07 ± 0.057	1.06 ± 0.051	1.07 ± 0.049	1.14 ± 0.053
UniProt Q9NPB8|H0Y565	1.01 ± 0.017	1.05 ± 0.034	1.02 ± 0.015	0.999 ± 0.033	0.9977 ± 0.0075	1.02 ± 0.019
UTP11 (UniProt Q9Y3A2)	1.02 ± 0.026	1.04 ± 0.037	1.03 ± 0.025	1.05 ± 0.026	1.05 ± 0.018	1.08 ± 0.018
NIPSNAP1 (UniProt Q9BPW8)	0.94 ± 0.05	0.873 ± 0.075	0.943 ± 0.028	0.954 ± 0.08	1.02 ± 0.036	0.948 ± 0.021
C9orf78 (UniProt Q9NZ63)	0.999 ± 0.047	1.03 ± 0.038	0.982 ± 0.055	0.971 ± 0.036	0.966 ± 0.034	0.939 ± 0.078
RTN4 (UniProt Q9NQC3)	1.05 ± 0.014	1.07 ± 0.057	1.04 ± 0.028	1.02 ± 0.014	1.01 ± 0.032	1.03 ± 0.065
TPX2 (UniProt Q9ULW0)	1.09 ± 0.013	1.2 ± 0.077	1.23 ± 0.066	1.27 ± 0.049	1.32 ± 0.072	1.39 ± 0.049
NARS2 (UniProt Q96I59)	0.955 ± 0.032	0.904 ± 0.033	0.927 ± 0.036	1 ± 0.048	1 ± 0.011	0.963 ± 0.066
MCEE (UniProt Q96PE7)	0.998 ± 0.04	1.01 ± 0.04	0.997 ± 0.046	1.06 ± 0.036	1.03 ± 0.08	1.05 ± 0.1
UniProt Q9UBK8|Q9UBK8-2	0.928 ± 0.02	0.881 ± 0.038	0.916 ± 0.041	0.971 ± 0.031	0.94 ± 0.051	0.964 ± 0.049
RAB39B (UniProt Q96DA2)	1 ± 0.025	0.934 ± 0.066	0.996 ± 0.019	0.9868 ± 0.0097	0.986 ± 0.015	0.954 ± 0.041
UniProt Q9UPT9|Q9UPT9-2	0.953 ± 0.022	0.953 ± 0.035	0.96 ± 0.025	0.922 ± 0.027	0.936 ± 0.021	0.922 ± 0.02
UniProt Q9H773|H3BSA6	1.03 ± 0.02	1.01 ± 0.019	1.041 ± 0.0073	1.03 ± 0.015	1.01 ± 0.019	1 ± 0.022
PUS7 (UniProt Q96PZ0)	1.03 ± 0.035	1.002 ± 0.0077	1.04 ± 0.019	1.008 ± 0.009	1.01 ± 0.015	1.01 ± 0.028
UniProt Q9UM21	1.02 ± 0.058	0.987 ± 0.034	0.981 ± 0.023	1 ± 0.071	1 ± 0.043	0.991 ± 0.023
UniProt Q9Y2S0|Q9Y2S0-2|A0A0R4J2F3	1.03 ± 0.024	1.06 ± 0.053	1.08 ± 0.062	1.02 ± 0.018	1.03 ± 0.041	1.07 ± 0.036
UniProt Q9P2R7|Q9P2R7-2	0.9771 ± 0.0078	0.943 ± 0.027	0.938 ± 0.011	0.977 ± 0.032	0.958 ± 0.012	0.969 ± 0.049
UniProt Q9H2H8|B8ZZ77|Q9H2H8-2	1.04 ± 0.038	1.04 ± 0.032	1.04 ± 0.017	0.998 ± 0.031	1.02 ± 0.018	1.03 ± 0.038
UniProt Q9NXR1|Q9NXR1-2|X5DR54	0.994 ± 0.029	1.07 ± 0.041	1.01 ± 0.025	0.978 ± 0.019	0.985 ± 0.026	0.9852 ± 0.0096
UniProt Q9Y5Y5|Q9Y5Y5-2	0.967 ± 0.051	0.97 ± 0.05	0.9611 ± 0.0026	1.04 ± 0.024	1.03 ± 0.032	1.02 ± 0.052
PSMD1 (UniProt Q99460)	0.902 ± 0.044	0.887 ± 0.06	0.851 ± 0.094	0.863 ± 0.11	0.848 ± 0.098	0.847 ± 0.13
CHST12 (UniProt Q9NRB3)	1.001 ± 0.0077	0.999 ± 0.01	0.9935 ± 0.0064	1 ± 0.016	1.017 ± 0.0078	1.011 ± 0.0063
UniProt Q9Y2Y0|Q9Y2Y0-2	0.982 ± 0.014	0.972 ± 0.026	0.989 ± 0.036	0.988 ± 0.049	0.975 ± 0.032	0.953 ± 0.015
CCDC115 (UniProt Q96NT0)	0.994 ± 0.046	1.01 ± 0.043	1.01 ± 0.035	1 ± 0.04	0.968 ± 0.06	0.992 ± 0.041
